Screening results deposited in PubChem by National Center for Advancing Translational Sciences (NCATS).
The list is not random: actives were taken first. Their share in the collection is about 11%.
Vaccinia Venus: qHTS for Stage-Specific Inhibitors of Vaccinia Orthopoxvirus: Venus Reporter Primary qHTS | Vaccinia virus Venus reporter expression, fluorescence | Potency, µM (titrated, usually from 36.5 µM), for inactives: top-dose activity change, negative = inhibition, most hits filed as inhibitors | 330,000 tested, 0.46% active | AID 720580, 2013; calls by dose curve; tested in A549 cells; further: on the % scale 0 is the no-effect control and ±100 the full control effect; nearly all actives have a fitted effect of over 30% in size
NS1 function inh: qHTS Assay for Inhibitors of Influenza NS1 Protein Function. Potency, µM (highest dose often 46.1 µM), for the others: at the top dose activity, positive = more growth. 270,000 tested, 0.4% active. AID 2326, 2010; calls by dose curve; further: actives are rising curves; nearly all actives have a fitted effect of over 50% in size
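S. cerevisiae expressing influenza A NS1, grown in glucose, washed, then diluted 1:100 into pH 6.0 -URA galactose medium with 23 nl compound. Growth recovery read as OD600; NS1-free strain serves as control.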
Pf growth 96h: Primary qHTS for delayed death inhibitors of the malarial parasite plastid, 96 hour incubation; P. falciparum luciferase reporter growth, 96 h; Potency, µM (highest dose often 28.7 µM), for inactives: at the highest dose activity change, negative = inhibition, usual class: inhibitors; 320,000 tested, 6.9% active; further: on the % scale 0 is the no-effect control and ±100 the full control effect
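P. falciparum expressing integrated firefly luciferase grown in erythrocytes (2% hematocrit, 0.05% parasitemia final) with compounds for 96 hours at 37 C, 5% CO2. Growth inhibition read as loss of luminescence after adding luciferase detection reagent.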
Pf growth 48h: Primary qHTS for delayed death inhibitors of the malarial parasite plastid, 48 hour incubation; P. falciparum luciferase growth in erythrocytes, 48 h; Potency, µM (top dose mostly 28.7 µM), for inactives: top-dose activity change, negative = inhibition, actives largely listed as inhibitors; 310,000 tested, 5.9% active; AID 504832, 2011; further: on the % scale 0 is the no-effect control and ±100 the full control effect
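Here the parasites carry a stable luciferase gene and grow inside erythrocytes in Albumax-based RPMI medium with compound for one erythrocytic cycle. Activity is scored as loss of luminescent signal.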
VACV mCherry inh: qHTS for Stage-Specific Inhibitors of Vaccinia Orthopoxvirus: mCherry Reporter Primary qHTS; 310,000 tested, 0.63% active; Vaccinia virus mCherry reporter infection, fluorescence; AID 720579, 2013; Potency, µM (series often up to 36.5 µM), without a hit: at the top dose activity change, negative = inhibition, actives largely listed as inhibitors; calls by dose curve; tested in A549 cells; further: on the % scale 0 is the no-effect control and ±100 the full control effect; nearly all actives have a fitted effect of over 35% in size
HCV inhibitor: qHTS Assay for Inhibitors of Hepatitis C Virus (HCV). Huh7.5.1 HCVcc-Cre infection, luciferase reporter, 44 h. Potency, µM (titrated, usually from 41.8 µM), for the others: top-dose activity change, negative = inhibition, hits mostly inhibitors. 340,000 tested, 3.4% active. AID 651820, 2012; further: on the % scale 0 is the no-effect control and ±100 the full control effect
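Infectious HCVcc-Cre (~0.5 moi) was added to cells just after compound, with cells seeded 4 h earlier at 1,000 per well. Luciferase activity after 44 h culture reported infection; substrate was incubated 15 min at room temperature before reading.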
* hit, by the source's call; i = inactive; ? = inconclusive; . = not tested or not shown; ! = repeats disagree; [ ] = another dose, or the depositor's remark. Unless noted, the call rests on the fitted dose curve; in most records, active means well fitted inhibition curve with a large enough effect; inconclusive means small, poorly fitted or top-dose-only effect, or another doubt; inactive means no such curve, though single readings can be large or run the other way. Potency means the concentration at half of the fitted maximal effect.

SMILES	Vaccinia Venus	NS1 function inh	Pf growth 96h	Pf growth 48h	VACV mCherry inh	HCV inhibitor
COc1ccc(NS(=O)(=O)c2ccc(N3CCCC3=O)cc2)cn1	-19.4%	.	?	?	-20.3%	?
O=C(Nc1cccc([N+](=O)[O-])c1)c1cccc(C(=O)Nc2cccc([N+](=O)[O-])c2)c1	?	5.6%	?	2.94µM*	-7.8%	0.1%
COc1cc(OC)cc(-c2c(C#Cc3ccsc3)c3cc(-c4cccc5[nH]cc(C=O)c45)ccc3n2C)c1	-8.4%	.	.	.	i	10µM*
C#CCOCCOCCOCCNc1nc(N2CCN(C(=O)Cn3cc(CCCCN)nn3)CC2)nc(N2CCN(C(=O)[C@H]([C@@H](C)CC)n3cc(CCCCN)nn3)CC2)n1	-9.7%	.	76.7%	-6.3%	i	19.4%
CCCNC(=O)c1ccc(N2CCC3(CC2)CC(c2ccccc2)=NO3)c([N+](=O)[O-])c1	-13.7%	25.3%	?	-18.7%	-9.1%	?
CCC1Nc2ncnc(N3CCOCC3)c2N(Cc2ccc(OC)cc2)C1=O (configuration not stated)	-18.0%	.	.	.	i	7.6%
COc1cccc(OCc2nnc(SCC(=O)OC3CCCCC3)n2C)c1	.	-54.8%	17.3%	?	.	10.6%
CCc1nc(Nc2ccncc2)c2oc3ccccc3c2n1	?	-13.0%	.	13.1µM*	?	?
CCOC(=O)c1cccc(NC(=O)CCc2nc(-c3ccccc3F)no2)c1	-25.9%	-18.8%	21.0%	-8.6%	.	?
CC(C)N(C(=O)COC(=O)c1ccc([N+](=O)[O-])cc1)c1ccccc1	.	.	1.8%	?	.	5.5%
CN(C)c1cccc(C(=O)NCc2ccc(Cl)cc2)c1	-0.5%	-2.9%	75.1%	4.15µM*	-1.9%	-0.2%
CCOc1ccccc1CN(Cc1ccco1)S(=O)(=O)c1ccc(-n2cnnn2)c(OC)c1	?	-1.3%	.	10.4µM*	?	?
C/C(=N\Nc1nc(C)cc(-c2ccccc2)n1)c1ccccc1	-13.5%	5.0%	328.2%	?	i	15.8µM*
Cc1oc2c(CN3CCCCC3)c(O)ccc2c(=O)c1-c1ccc(Br)cc1	-6.3%	2.6%	1.17µM*	?	-7.1%	-2.1%
Cc1ccc(CNC(=S)Nc2ccc(NS(=O)(=O)c3ccc(C)cc3)cc2)cc1	-21.9%	16.1%	10.4µM*	-21.2%	-13.8%	-23.8%
FC(F)(F)c1nc2ccccc2n2c(-c3ccc(Cl)cc3Cl)nnc12	-17.0%	7.0%	-6.9%	5.3%	.	3.8%
COc1ccc(CN2CC(=O)N(c3cc(Cl)ccc3OC)C2=S)cc1OC	.	0.0%	-4.4%	9.28µM*	.	11.2µM*
COc1ccc(C(=O)/C=C/C(=O)N(CC(=O)NC2CCCCC2)CC2CCCO2)c(O)c1 (configuration not stated)	.	-5.2%	-13.6%	?	.	?
CC1CC(=O)N(c2ccc(N(C)Cc3ccccc3)c([N+](=O)[O-])c2)C1=O (configuration not stated)	11.0%	.	28.7%	34.9%	-18.0%	12.0%
CN(C)S(=O)(=O)c1ccc(/C(O)=C2/C(=O)C(=O)N(Cc3cccnc3)C2c2ccco2)cc1 (configuration not stated)	-10.6%	-1.6%	8.28µM*	28.9%	.	5.0%
O=S(=O)(c1ccccc1)[C@@]1(c2ccccc2)C[C@@H]2ON=C(c3cccc(-c4ccccc4)c3)[C@@H]2C1	-23.0%	.	?	7.38µM*	-6.3%	-28.3%
Cc1c(OCc2ccccc2)c(=O)ccn1Cc1ccc(F)cc1	-5.5%	.	2.33µM*	?	-5.3%	1.78µM*
CN(C)c1ccc(NC(=O)C[n+]2ccccc2)cc1	.	-0.9%	31.3%	-0.1%	.	12.0%
CCC(O)(CC)C(=O)NN(C(=O)CCl)c1ccccc1	-17.4%	-7.1%	5.22µM*	?	-8.8%	-13.2%
Cc1ccc(NC(=O)c2ccccc2NS(=O)(=O)c2ccc(Cl)s2)cc1	?	-32.7%	?	-8.3%	?	11.2µM*
SMILES	Vaccinia Venus	NS1 function inh	Pf growth 96h	Pf growth 48h	VACV mCherry inh	HCV inhibitor
Cn1c(=O)c2sccc2n2c(CCCC(=O)N3CCN(c4ccccn4)CC3)nnc12	.	-11.1%	9.28µM*	?	.	4.3%
CC(C)C(=O)Nc1cccc(S(=O)(=O)c2cccc(NC(=O)C(C)C)c2)c1	?	-1.4%	?	?	.	?
Cc1ccc(S(=O)(=O)N/N=C2\C(=O)C3(C)CCC2C3(C)C)cc1 (configuration not stated)	-9.1%	0.5%	30.4%	1.0%	i	6.5%
COc1ccc(C2CC(=O)N3CN(C4CCCCC4)CSC3=C2C#N)cc1 (configuration not stated)	-5.3%	.	.	.	-14.5%	.
C=CCOc1ccc(/C=C/C(=O)OCC(=O)N(C)CC(=O)Nc2ccccc2Cl)cc1	-17.9%	.	9.7%	-1.1%	-21.0%	-0.3%[8.37 µM]
COc1ccc(N(C(=O)c2cccc(OC)c2OC)C2C=CS(=O)(=O)C2)cc1 (configuration not stated)	-7.6%	-8.6%	2.33µM*	35.2%	i	21.1%
COc1ccc(-c2cc(C(F)(F)F)nc(N3CCN(C)CC3)n2)cc1	.	7.2%	35.6%	13.1µM*	.	?
COc1ccc(CN(C)c2ccc(S(=O)(=O)N3CCN(C)CC3)cc2[N+](=O)[O-])cc1OC	-16.4%	.	14.7µM*	11.7µM*	-4.6%	0.562µM*
O=C(CN1CCN(Cc2ccccc2)CC1)N1N=CCC1c1ccccc1 (configuration not stated)	-5.5%	.	?	48.0%	-7.8%	8.1%
CCCCn1c(SCC(=O)NCc2ccco2)nc2c1c(=O)n(C)c(=O)n2C	-7.6%	8.8%[9.22 µM]	-5.4%	-4.4%	.	?
CC1=C(C(=O)N2CCOCC2)C(c2ccc(Br)cc2)NC(=S)N1c1ccccc1 (configuration not stated)	-0.5%	.	0.0%	-4.4%	-7.9%	5.2%
COC(=O)c1[nH]c(C)c(/C(O)=C2\C(=O)C(=O)N(CCN3CCOCC3)C2c2ccccc2OC)c1C (configuration not stated)	.	-5.6%	-1.9%	11.3%	.	15.2%
CN1CCN(CCCNC(=O)C2CCN(c3nnc(-n4cccc4)s3)CC2)CC1	-8.0%	12.9%	10.0%	-5.0%	i	2.5%
Cc1ccc(NC(=O)NC(=S)NC(=O)c2ccccc2)cc1	7.08µM*	-4.1%	78.3%	53.6%	?	6.2%
Nc1ncnc2c1[nH]c(=O)n2C1CC(O)C(CO)O1 (configuration not stated)	0.0%	.	.	.	6.4%	.
CCC(c1nnnn1Cc1cccs1)N1CCN(c2nc3ccccc3s2)CC1 (configuration not stated)	?	3.9%	?	9.28µM*	-25.6%	?
COc1ccc(-n2nc(C#N)c(Cl)cc2=O)cc1	10µM*	.	54.5%	360.1%	11.2µM*	?
